# Source: PubChem BioAssay AID504447 (The Scripps Research Institute Molecular Screening Center, 2011)
# Potency and affinity values are given separately. Unmarked numbers belong to inactive results. How the calls were made is not given here.
# Molecular target: Peroxisome proliferator-activated receptor gamma (Homo sapiens) (UniProt P37231)
# Assay: PPARg transcriptional activation, reporter cells – cell-based, luminescence, assay provider, dose response (AID 504447)
# Conditions: luciferase luminescence, partial agonism; series mostly up to 5 µM; fold change activation: at the top concentration
# Chain of Peroxisome proliferator-activated receptor gamma (Homo sapiens) (P37231 whole entry, looked up): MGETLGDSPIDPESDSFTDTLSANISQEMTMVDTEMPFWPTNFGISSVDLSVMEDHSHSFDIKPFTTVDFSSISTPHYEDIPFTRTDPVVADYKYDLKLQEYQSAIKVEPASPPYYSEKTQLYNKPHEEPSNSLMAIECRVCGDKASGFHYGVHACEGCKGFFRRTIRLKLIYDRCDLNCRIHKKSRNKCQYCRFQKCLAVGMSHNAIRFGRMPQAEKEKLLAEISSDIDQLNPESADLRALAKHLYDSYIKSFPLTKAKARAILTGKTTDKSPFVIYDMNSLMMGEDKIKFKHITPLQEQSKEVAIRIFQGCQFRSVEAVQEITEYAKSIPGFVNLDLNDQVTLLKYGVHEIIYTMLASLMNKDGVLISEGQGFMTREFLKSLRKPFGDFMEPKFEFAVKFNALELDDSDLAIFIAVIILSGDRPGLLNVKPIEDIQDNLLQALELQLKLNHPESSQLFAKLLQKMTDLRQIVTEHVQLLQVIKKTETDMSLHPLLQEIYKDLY
row,Compound,fold change activation
1,COc1ccc(CNC(=O)Cn2c(=O)n(CCC(=O)N3CCCCC3)c(=O)c3sccc32)cc1,1.15 fold
2,O=c1c2cn(Cc3ccc(F)cc3)c3ccccc3c-2nn1Cc1ccc(F)cc1,1.04 fold
3,CCOc1cc(C2C(C(=O)OC)=CN(Cc3ccc(Cl)cc3)C=C2C(=O)OC)ccc1O,1.06 fold
4,O=C(c1cccc(N2C(=O)C3C4C=CC(C4)C3C2=O)c1)N1CCN(c2ccccc2Cl)CC1 (stereo not drawn),0.9 fold
5,O=C(NC(Cc1ccccc1)C(=O)N1CCN(c2ccccc2O)CC1)c1ccccc1 (stereo not drawn),0.99 fold
6,CCOc1cccc(/C(O)=C2/C(=O)C(=O)N(CCN3CCOCC3)C2c2ccncc2)c1 (stereo not drawn),1.06 fold
7,Cc1ccc2nc(N3C(=O)C(O)=C(C(=O)c4ccco4)C3c3cccc(O)c3)sc2c1 (stereo not drawn),1.17 fold
8,O=C(O)CCN1C(=O)/C(=C/c2ccccc2)SC1=S,0.99 fold
9,CC(Oc1ccc2c(c1)oc(=O)c1ccccc12)C(=O)NC(Cc1c[nH]c2ccc(O)cc12)C(=O)O (stereo not drawn),0.99 fold
10,O=C(O)CCN1C(=O)/C(=C/c2ccc(C(F)(F)F)cc2C(F)(F)F)SC1=S,0.98 fold
11,O=C(CSc1nnc(Cc2cc(=O)[nH]c(=O)[nH]2)n1-c1ccc(Cl)cc1)N1CCc2ccccc21,1.03 fold
12,COCCn1cnc2c1c(=O)n(Cc1cc(C(C)=O)ccc1OC)c(=O)n2Cc1ccccc1,1.14 fold
13,O=C1C(=O)N(CCCn2ccnc2)C(c2ccc(Cl)cc2)/C1=C(\O)c1ccc2c(c1)OCCO2 (stereo not drawn),1.01 fold
14,COc1ccc(CN(Cc2ccccn2)C(=O)CN2C(=O)C(C)Oc3ccccc32)cc1 (stereo not drawn),1.05 fold
15,O=c1c2cn(Cc3ccc(F)cc3)c3ccc(F)cc3c-2nn1Cc1ccc(F)cc1,1.24 fold
16,CCC(=O)c1ccc(OCC(=O)OC(C)C(=O)Nc2c(C)n(C)n(-c3ccccc3)c2=O)cc1 (stereo not drawn),1.08 fold
17,O=C1CC(N2CCN(Cc3ccc4c(c3)OCO4)CC2)C(=O)N1Cc1ccc(N2CCCC2=O)cc1 (stereo not drawn),1.06 fold
18,COc1cc(/C=C(\NC(=O)c2ccccc2)C(=O)NC(C(=O)O)c2ccccc2)cc(OC)c1OC (stereo not drawn),0.9 fold
19,Cc1cccc(NC(=O)CN2C(=O)/C(=C3\SC(=S)N(CC4CCCO4)C3=O)c3ccccc32)c1 (stereo not drawn),1.07 fold
20,COc1ccc(S(=O)(=O)N2CCCCC2)cc1NC(=O)C1CSC2(C)CCC(=O)N12 (stereo not drawn),1.1 fold
21,CCOc1cccc(/C(O)=C2/C(=O)C(=O)N(Cc3ccco3)C2c2ccncc2)c1 (stereo not drawn),0.91 fold
22,COc1ccc(-c2cc(C(=O)NC(C)c3ccccn3)c3ccccc3n2)cc1OC (stereo not drawn),1.03 fold
23,O=C(O)CCN1C(=O)/C(=C/c2ccccc2Cl)SC1=S,0.99 fold
